From PubChem BioAssay AID1851 (National Center for Advancing Translational Sciences (NCATS), 2009)
The campaign covered roughly 16,000 compounds. About 5,700 (36%) were called active. About 24% were inconclusive and are not listed. Some of the results follow. A number with no mark means an inactive call. Calls follow the shape of the dose curve; as a rule, active = well fitted curve in the direction sought with a large enough effect; inconclusive = small, poorly fitted or top-dose-only effect, or effect the other way; inactive = no such curve, though single readings can be large or run the other way.

target: Cytochrome P450 1A2 (Homo sapiens) (UniProt P05177); assay: Cytochrome panel assay with activity outcomes; settings: recombinant CYP, pro-luciferin dealkylation, luminescence, p450-cyp1a2; series mostly up to 57.1 µM; activity, negative = inhibition: at the top concentration
% is scaled to controls: 0 for no effect and ±100 for the full control effect.

Sequence of Cytochrome P450 1A2 (Homo sapiens) (P05177 whole entry, looked up): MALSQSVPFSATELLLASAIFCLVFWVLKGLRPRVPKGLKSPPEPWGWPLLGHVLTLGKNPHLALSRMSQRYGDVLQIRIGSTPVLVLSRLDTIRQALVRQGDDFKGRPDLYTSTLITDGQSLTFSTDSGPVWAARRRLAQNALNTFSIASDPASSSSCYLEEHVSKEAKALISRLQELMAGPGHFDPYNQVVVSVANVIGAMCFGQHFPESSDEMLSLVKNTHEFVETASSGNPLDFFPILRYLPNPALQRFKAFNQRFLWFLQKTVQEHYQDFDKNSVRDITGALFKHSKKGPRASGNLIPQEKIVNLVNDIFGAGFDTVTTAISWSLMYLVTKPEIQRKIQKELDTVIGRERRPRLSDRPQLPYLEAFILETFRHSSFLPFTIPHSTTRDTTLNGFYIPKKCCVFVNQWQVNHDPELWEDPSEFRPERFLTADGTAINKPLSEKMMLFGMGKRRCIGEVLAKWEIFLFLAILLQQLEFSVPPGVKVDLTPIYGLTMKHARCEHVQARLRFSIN

| SMILES | AC50 | activity, negative = inhibition |
| --- | --- | --- |
| O=C(NC1(C(F)(F)F)NC(=O)N(Cc2cccnc2)C1=O)c1ccccc1 (stereo not drawn) | 6.31 µM (active) |  |
| CCN(CC(=O)Nc1ccc([N+](=O)[O-])cc1OC)c1ccccc1 | 12.6 µM (active) |  |
| CCOC(=O)CSc1nnc(Cc2cc(=O)[nH]c(=O)[nH]2)n1-c1cccc(OC)c1 |  | -6.04% |
| O=c1c(-c2ccccc2)nc2cnc(N3CCOCC3)nc2n1C[C@H]1CCCO1 | 3.16 µM (active) |  |
| O=C(Nc1nnc(C2CC2)s1)c1ccncc1 | 12.6 µM (active) |  |
| CCNS(=O)(=O)c1ccc(NS(C)(=O)=O)cc1 |  | -6.6% |
| COc1ccccc1NC(=O)C(C/C=C(\C)Cl)C(C)=O (stereo not drawn) | 12.6 µM (active) |  |
| O=C1C2C3C=CC(C3)C2C(=O)N1c1ncn[nH]1 (stereo not drawn) |  | -12% |
| C/C(=N\Nc1nnc(C)c(=O)[nH]1)C(=O)O |  | -3.43% |
| C[C@H]1COC(=O)[C@H](Cc2ccccc2)NC(=O)[C@@H](C)COC(=O)[C@H](Cc2ccccc2)NC1=O |  | 9.1% [at 11.4 µM] |
| CCCSc1nnc2n(N)c(=O)c3ccccc3n12 | 4.47 µM (active) |  |
| COc1cccc(-c2nccc(NCc3cccc(C)c3)n2)c1 | 0.316 µM (active) |  |
| CCCCC1CC(/C(C)=N/NC(N)=O)OC1=O (stereo not drawn) |  | -23% |
| COC(=O)C/C=C\[C@@H](C)[C@@H](/C=N\OC[C@@H](O)COCc1ccco1)NS(=O)(=O)c1ccc(C)cc1 |  | 3.98% [at 11.4 µM] |
| O=S(=O)(O)c1ccc2cc(N=Nc3cc(S(=O)(=O)O)c4cccnc4c3O)ccc2c1 |  | -18.8% [at 2.29 µM] |
| O=C(COc1ccccc1)Nc1cc(C(F)(F)F)ccc1N1CCCC1 | 2 µM (active) |  |
| Cc1ccc(S(=O)(=O)CCCS(=O)(=O)c2ccc(C)cc2)cc1 |  | -24.4% |
| Cc1cc(C)c(C)c(S(=O)(=O)ON2C(=O)c3ccccc3C2=O)c1C | 28.2 µM (active) |  |
| CCn1nc(C(=O)Nc2ccccc2C)c(Cl)c1Cl | 1.26 µM (active) |  |
| N#Cc1cccc(-c2nc(NCc3cccs3)c3ccccc3n2)c1 | 0.316 µM (active) |  |
| Cc1ccc(Sc2ccc(NC(=O)c3ccc(S(C)(=O)=O)cc3Cl)cc2)cc1 |  | 3.32% |
| O=C(Oc1ccc2c(c1)CN(Cc1ccccc1)CO2)c1ccccc1 |  | -14.3% [at 2.29 µM] |
| COc1ccc(-c2cc([C@H](O)[C@@H]3CCCCN3)c3ccccc3n2)cc1 |  | -11% [at 2.29 µM] |
| COc1ccc(CNC(=O)C(c2ccc(C)cc2)N(Cc2cccs2)C(=O)c2ccc3c(c2)OCCO3)cc1 (stereo not drawn) | inactive |  |
| CC1(C)CC(O)CC(C)(C)N1CC(O)COCCOc1ccc(Br)cc1 (stereo not drawn) |  | 3.05% |

| SMILES | AC50 | activity, negative = inhibition |
| --- | --- | --- |
| CN1CCc2c(sc3c2c(=O)n(-c2ccccc2)c2nncn32)C1 |  | -17.6% |
| CCOc1ccccc1CNCCN1CCOCC1 |  | 2.73% |
| COc1cccc(Nc2ncc3nc(C)c(=O)n(CCC#N)c3n2)c1 | 1.26 µM (active) |  |
| COCCn1c(=O)c(-c2ccc(Cl)cc2)nc2cnc(OC)nc21 | 0.398 µM (active) |  |
| C=CC(C)(C)c1[nH]c2ccccc2c1C1=C(O)C(=O)C(c2c[nH]c3c(CC=C(C)C)cccc23)=C(O)C1=O | 25.1 µM (active) |  |
| Cc1cc(C(=O)Nc2c(C)n(C)n(-c3ccccc3)c2=O)c2ccccc2n1 |  | -5.52% |
| CCOC(=O)C1C(=O)C=C(/C=C/c2ccccc2)CC1c1ccc(Cl)cc1 (stereo not drawn) | 5.01 µM (active) |  |
| CC(/C=N/NC(=O)Cc1cccs1)=C\c1ccco1 | 11.2 µM (active) |  |
| Cc1cccc(CNc2ncnc3ccc(-c4ccc(C(=O)N(C)C)cc4)cc23)c1 | 15.8 µM (active) |  |
| O=C(CSc1nc2ccc([N+](=O)[O-])cc2s1)c1ccc2ccccc2c1 | 3.16 µM (active) |  |
| NS(=O)(=O)c1cc(Cl)c(Cl)c(S(N)(=O)=O)c1 |  | -15.8% [at 25.6 µM] |
| CN(C)C(=O)N1CCCC(C(=O)NCCc2ccccc2)C1 (stereo not drawn) |  | 8.15% |
| CCOC(=O)c1ccc2nc(C)c(CCC(C)=O)c(Cl)c2c1 | 8.91 µM (active) |  |
| O=C(CCc1ccccc1)NNC(=O)c1ccco1 |  | 7.32% |
| CC(/C=C/c1ccco1)=N/NC(=O)c1ccccc1Cl | 17.8 µM (active) |  |
| CC12CC[C@@H]3c4ccc(OP(=O)(O)O)cc4CCC3C1CCC2=O (stereo partly drawn) |  | -13.4% [at 2.29 µM] |
| CCOC(=O)C1CCCN(c2ncnc3c2cnn3-c2cccc(C)c2)C1 (stereo not drawn) | 14.1 µM (active) |  |
| O=C(NC(C(=O)c1ccccc1)n1cnccc1=O)c1ccccc1 (stereo not drawn) |  | 3.62% |
| Clc1ccc2c(NC3CCC(N4CCCCC4)CC3)ccnc2c1 (stereo not drawn) |  | -15.7% [at 2.29 µM] |
| Cn1c(N)c(C(=O)CSc2ccc3c(c2)OCCO3)c(=O)n(C)c1=O | 15.8 µM (active) |  |
| COc1ccccc1C(=O)O/N=C1/CCCc2c1ccc(OC)c2[N+](=O)[O-] | 0.447 µM (active) |  |
| COc1ccc(-n2c(=O)c(-c3cccs3)nc3cnc(N4CCNCC4)nc32)cc1 | 5.01 µM (active) |  |
| O=C1CN2CCN(CC2)CC(=O)Nc2ccc(cc2)S(=O)(=O)c2ccc(cc2)NC(=O)CN2CCN(CC2)CC(=O)Nc2ccc(cc2)S(=O)(=O)c2ccc(cc2)N1 |  | -13.1% [at 11.4 µM] |
| Cc1cc(NC(=O)C2CCCCC2)nc2c1c(=O)oc1ccccc12 | 3.16 µM (active) |  |
| Cn1cccc1/C=N/NC(=O)c1sc2ccccc2c1Cl | 0.891 µM (active) |  |

| SMILES | AC50 | activity, negative = inhibition |
| --- | --- | --- |
| Clc1ccccc1-c1nccc(NCc2ccccc2)n1 | 3.16 µM (active) |  |
| CN(C)Cc1ccccc1-c1nc(N(C)Cc2ccco2)c2ccccc2n1 | 0.794 µM (active) |  |
| N[C@H](CCC(=O)NCC(=O)O)C(=O)O |  | -17.4% |
| COc1ccc(NC(=O)CSC2=NC(=O)CC(C)=N2)cc1 |  | -13.5% |
| c1nc(NC2CCNCC2)c2cc(-c3ccc4c(c3)OCO4)ccc2n1 | 12.6 µM (active) |  |
| CCCCNC(=O)Cc1coc2ccc3ccccc3c12 | 4.47 µM (active) |  |
| O=C(CNC(=O)c1ccc([N+](=O)[O-])cc1)c1ccccc1 |  | -9.2% |
| Cn1c(=O)[nH]c(=O)c2c1nc(CN1CCOCC1)n2CCCO |  | 2.56% |
| COC(=O)c1ccccc1OCC(=O)N1CCN(c2ccc(OC)cc2)CC1 |  | -17.2% |
| O=c1cc(N2CCN(c3ccccc3)CC2)[nH]c(=O)n1C1CCCCC1 |  | -14.4% |
| CCOC(=O)C1CCCN(C(=O)/C=C/c2cccc([N+](=O)[O-])c2)C1 (stereo not drawn) | 11.2 µM (active) |  |
| COCCNc1nc(-c2ccc(C(=O)N(C)C)cc2)nc2ccccc12 | 20 µM (active) |  |
| Cc1ccc(NC(=O)CN2C(=O)N/C(=C/c3ccc(C)o3)C2=O)cc1 |  | 2.74% |
| O=[N+]([O-])c1ccc(N2CCN(Cc3ccccc3)CC2)c(S(=O)(=O)N2CCOCC2)c1 |  | -0.304% |
| C/C(CCN1CCCCc2nc(C)c(C)cc21)=N\O[C@@H](C)c1cc(-c2c(C)cc(C)cc2C)no1 |  | 2.23% [at 11.4 µM] |
| O=C(COc1ccc2ccccc2c1)Nc1ccc(Cc2ccncc2)cc1 | 0.112 µM (active) |  |
| Cc1ccccc1-c1cncnc1Nc1ccc(F)cc1 | 10 µM (active) |  |
| COC(=O)C(C)(C(=O)OC)c1ccc([N+](=O)[O-])cn1 |  | -26.4% |
| COc1cccc(-c2nc(CS(=O)(=O)CC(=O)NCCCOC(C)C)c(C)o2)c1 |  | -11.6% |
| O=C(NNC(=S)NC(=O)c1cccnc1)c1ccccc1 |  | 15.3% |
| O=C(CSCc1ccccc1Cl)NN1C(=O)c2ccccc2C1=O | 14.1 µM (active) |  |
| Clc1ccc(Cc2nc(-c3cccnc3)no2)cc1 | 1 µM (active) |  |
| COc1ccc2[nH]cc(CCNc3ccnc(-c4ccc(N(C)C)cc4)n3)c2c1 | 0.631 µM (active) |  |
| O=c1c(-c2cccs2)nc2cnc(Oc3cccc(Cl)c3)nc2n1C[C@H]1CCCO1 | 3.16 µM (active) |  |
| COc1cccc(N(C(=O)Cn2nnc(-c3ccc(C)cc3)n2)C(C(=O)NC(C)(C)C)c2c[nH]c3ccccc23)c1 (stereo not drawn) |  | -7.1% |

| SMILES | AC50 | activity, negative = inhibition |
| --- | --- | --- |
| Cc1noc(C)c1-c1nccc(NCc2cccs2)n1 | 0.501 µM (active) |  |
| O=C1c2ccccc2C2=Nc3ccccc3SC(c3ccccc3F)C12 (stereo not drawn) | 1.41 µM (active) |  |
| CC(C)C(CCNC(=O)CC(Cc1ccccc1)c1ccco1)c1ccco1 (stereo not drawn) |  | -28.6% |
| CS(=O)(=O)Nc1cccc(-c2nccc(-n3ccnc3)n2)c1 | 0.2 µM (active) |  |
| CCC(CC)C(=O)NCCN1CCN(C(=O)C(CC)CC)CC1 |  | 4.35% |
| Cc1cc(N(CN2CCCC2=O)C(=O)c2ccc(F)cc2)no1 |  | -6.57% |
| COc1ccc(CNC(=O)c2csc(Cc3ccc(Cl)cc3)n2)cc1 | 0.891 µM (active) |  |
| COc1ccccc1CNc1nc(-c2ccccc2CN(C)C)nc2ccccc12 | 0.794 µM (active) |  |
| COc1ccc2nc(N)sc2c1 | 12.6 µM (active) |  |
| O=C(N/C(=C/c1ccc(Br)cc1)c1nc2ccccc2[nH]1)c1ccco1 | 7.08 µM (active) |  |
| Cc1nc2ncnn2c(C)c1CCC(=O)Nc1ccc(S(=O)(=O)N2CCCCCC2)cc1 |  | -36% |
| N=C1/C(=C/c2cccs2)C(=O)N=C2SN=C(SCc3ccccc3)N12 | 15.8 µM (active) |  |
| Cc1ccc(-c2csc(N3CCC(NS(=O)(=O)c4ccc5c(c4)OCCO5)CC3)n2)cc1 | 5.01 µM (active) |  |
| N#CCCn1c(=O)c(CCc2ccccc2)nc2cnc(Nc3ccccc3)nc21 |  | -7.24% |
| COC(=O)CNC(=O)/C=C/c1ccc(OC)cc1 | 12.6 µM (active) |  |
| COc1cccc(C(CC(=O)Nc2cccc3ccccc23)NC(=O)c2ccccc2)c1 (stereo not drawn) |  | -7.28% |
| NS(=O)(=O)c1cccc2c1c([N+](=O)[O-])cc1nc(O)c(O)nc12 |  | -10.3% |
| c1ccc2c(CN3CCN(Cc4c[nH]c5ccccc45)CC3)c[nH]c2c1 |  | -18.1% [at 2.29 µM] |
| COC(=O)c1ccc(NC(=S)NC2CCCCC2)cc1 | 14.1 µM (active) |  |
| CN(C)c1ccc(-c2ccc3ncnc(N(C)C)c3c2)cc1 | 0.158 µM (active) |  |
| CN1CCN(CCCNC(=O)c2ccc(CSCc3cccc(Cl)c3)o2)CC1 |  | -11% |
| COC(=O)C/C=C\[C@@H](C)[C@@H](/C=N\O[C@@H](C)c1cc(-c2c(C)cc(C)cc2C)no1)NS(=O)(=O)c1ccc(C)cc1 |  | 4.06% [at 11.4 µM] |
| Cc1nn(Cc2ccccc2Cl)c(C)c1NC(=O)CCCn1nc(C)c([N+](=O)[O-])c1C |  | 17.7% |
